Test results reported in PubChem BioAssay AID1159580 (chemical genetic matrix, 2015).
Several values for one entry are separate records, joined by “and”; a condition that tells them apart may be missing. Equal values may be shown once. The whole screen tested about 5,500 compounds, of which about 2,000 (36%) were called active. Another 18% or so got no clear call; they are omitted. Cut-off read from the data, not from the text of the source: active = normalized growth mostly below about 0.91 (no sharp cut-off); inconclusive = no clear call, values can overlap the other calls; inactive = mostly above about 0.92. This is one part of the list.

Assay: chemical genetic growth profiling, strain panel (AID 1159580);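 note: tested at 20 µM; growth read once vehicle control cultures reached saturation at 30 °C; 1 = growth at the plate median or of vehicle wells; lower values mean less growth of the strain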
Conditions: S. cerevisiae deletion strains, growth OD

Measured: normalized growth

CN(C(=O)CN(CCO)CC(=O)N(C)C(C)(C)Cc1ccccc1)C(C)(C)Cc1ccccc1
inactive: locus YAL021C, strain ccr4, hits give low values 1.01 | locus YAL026C, strain drs2, hits give low values 1.02 | locus YAL030W, strain snc1, hits give low values 1 | locus YBL061C, strain skt5, hits give low values 1.01 | locus YBR009C, strain hhf1, hits give low values 1.01 | locus YBR021W, strain FUR4, hits give low values 0.985 | locus YBR023C, strain chs3, hits give low values 1.01 | locus YBR171W, strain sec66, hits give low values 1.04 | locus YBR229C, strain ROT2, hits give low values 0.993 | locus YBR231C, strain swc5, hits give low values 1 | locus YBR279W, strain paf1, hits give low values 1.01 | locus YCL011C, strain gbp2, hits give low values 1.01 | locus YCL016C, strain dcc1, hits give low values 1.01 | locus YCL029C, strain bik1, hits give low values 0.97 | locus YCL061C, strain MRC1, hits give low values 1.02 | locus YCL069W, strain vba3, hits give low values 1.01 | locus YCR088W, strain abp1, hits give low values 1.01 | locus YDL005C, strain med2, hits give low values 1 | locus YDL035C, strain GPR1, hits give low values 0.954 | locus YDL040C, strain nat1, hits give low values 1 | locus YDL074C, strain BRE1, hits give low values 0.978 | locus YDL101C, strain DUN1, hits give low values 1 | locus YDL134C, strain PPH21, hits give low values 0.983 | locus YDL185W, strain tfp1, hits give low values 0.954 | locus YDL192W, strain arf1, hits give low values 0.98 | locus YDR001C, strain nth1, hits give low values 1.01 | locus YDR069C, strain doa4, hits give low values 1.01 | locus YDR101C, strain arx1, hits give low values 1 | locus YDR137W, strain rgp1, hits give low values 1.07 | locus YDR159W, strain sac3, hits give low values 0.998 | locus YDR162C, strain NBP2, hits give low values 0.957 | locus YDR195W, strain ref2 0.995 | locus YDR297W, strain sur2, hits give low values 1 | locus YDR318W, strain mcm21, hits give low values 0.979 | locus YDR334W, strain swr1, hits give low values 1.02 | locus YDR335W, strain msn5, hits give low values 1.01 | locus YDR388W, hits give low values 0.979 | locus YDR392W, strain spt3, hits give low values 0.981 | locus YDR502C, strain sam2, hits give low values 0.981 | locus YEL003W, strain gim4, hits give low values 1.01 | locus YEL037C, strain rad23, hits give low values 1.02 | locus YEL061C, strain CIN8 (second series), hits give low values 1.02 | locus YEL061C, strain CIN8, hits give low values 0.997 | locus YER015W, strain faa2, hits give low values 1.02 | locus YER016W, strain bim1, hits give low values 1.03 | locus YER110C, hits give low values 0.976 | locus YER111C, strain swi4, hits give low values 1.02 | locus YER155C, strain BEM2 (second series), hits give low values 1.02 | locus YER155C, strain BEM2, hits give low values 0.994 | locus YER167W, strain BCK2, hits give low values 0.987 | locus YFR010W, strain ubp6, hits give low values 1.01 | locus YGL078C, strain dbp3, hits give low values 0.983 | locus YGL086W, strain mad1, hits give low values 0.979 | locus YGL167C, strain pmr1, hits give low values 1.01 | locus YGL173C, strain kem1, hits give low values 1.02 | locus YGL227W, strain vid30, hits give low values 1.02 | locus YGL240W, strain doc1, hits give low values 0.986 | locus YGL248W, strain PDE1, hits give low values 1.01 | locus YGL253W, strain hxk2, hits give low values 1.03 | locus YGR078C, strain PAC10, hits give low values 1 | locus YGR135W, strain pre9, hits give low values 0.973 | locus YGR229C, strain SMI1, hits give low values 0.98 | locus YGR252W, strain gcn5, hits give low values 1.01 | locus YHR013C, strain ard1, hits give low values 1.04 | locus YHR027C, strain rpn1, hits give low values 1.02 | locus YHR030C, strain SLT2, hits give low values 0.985 and 0.989 | locus YHR079C, strain IRE1 (second series), hits give low values 0.975 | locus YHR079C, strain IRE1, hits give low values 0.98 | locus YHR094C, strain hxt1, hits give low values 0.99 | locus YHR129C, strain ARP1, hits give low values 0.992 | locus YHR142W, strain chs7, hits give low values 1.02 | locus YHR200W, strain rpn10, hits give low values 0.971 | locus YIL066C, strain RNR3, hits give low values 0.996 | locus YIL073C, strain SPO22, hits give low values 1.14 | locus YIL125W, strain kgd1, hits give low values 0.988 | locus YIR030C, strain dcg1, hits give low values 0.976 | locus YJL092W, strain hpr5, hits give low values 1.01 | locus YJL095W, strain BCK1 (second series), hits give low values 1.01 | locus YJL095W, strain BCK1, hits give low values 1.01 | locus YJL115W, strain asf1, hits give low values 1.02 | locus YJL129C, strain trk1, hits give low values 1.02 | locus YJL134W, strain LCB3, hits give low values 0.986 | locus YJL154C, strain vps35, hits give low values 1.01 | locus YJL164C, strain tpk1, hits give low values 1 | locus YJL166W, strain qcr8, hits give low values 1.01 | locus YJL168C, strain set2, hits give low values 0.989 | locus YJL187C, strain SWE1 (second series), hits give low values 1.01 | locus YJL187C, strain SWE1, hits give low values 1.01 | locus YJR043C, strain POL32, hits give low values 0.962
